Test results published in PubChem BioAssay (NCATS).
Results filed as inconclusive are left out. Calls of active or inactive are those of the source. Calls come from the whole dose curve; as a rule, active = well fitted curve in the direction sought with a large enough effect; inconclusive = small, poorly fitted or top-dose-only effect, or another doubt; inactive = no such curve, though single readings can be large; an effect the other way counts as inactive or inconclusive. Where a SMILES comes first, the peptide text is derived from it. [ ]: non-standard residue; d: D form. ξ: configuration not given here. ξPhe(βξ-Me) = CC(c1ccccc1)C(N)C(=O)O; GABA = NCCCC(=O)O

Assays:
[1] = molecular target: Glutathione peroxidase 1 (Homo sapiens) (UniProt P07203); assay: Primary qHTS Assay for Inhibitors of Recombinant Selenoprotein Glutathione Peroxidase 1 (GPX1) (AID 1845191); note: nearly all actives have a fitted effect of over 65% in size; for activity, negative = inhibition: % is set by controls: 0 for no effect and ±100 for the full control effect
Outline: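 Recombinant GPX1 (10 nM final) was preincubated with compound for 30 min at room temperature, then reacted with 1 mM GSH, 0.5 mM CHP, 0.5 mM NADPH and 100 nM glutathione reductase; NADPH fluorescence (340/450 nm) was read at 0 and 15 min.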

[2] = molecular target: Phospholipid hydroperoxide glutathione peroxidase GPX4 (Homo sapiens) (UniProt P36969); assay: Primary qHTS Assay for Inhibitors of Recombinant Selenoprotein Glutathione Peroxidase 4 (GPX4) (AID 1845192); note: nearly all actives have a fitted effect of over 65% in size; for activity change, negative = inhibition: series mostly up to about 50 µM; % is set by controls: 0 for no effect and ±100 for the full control effect
Outline: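 GR-coupled readout: 100 nM GR, 1 mM GSH, 0.5 mM NADPH; NADPH fluorescence (ex 340/em 450 nm) read at t=0 and after 15 min RT. GPX4 200 nM, preincubated 30 min with compound; substrate 0.5 mM CHP.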

[3] = molecular target: Luciferin 4-monooxygenase (Photinus pyralis) (UniProt P08659); assay: Primary firefly luciferase (FLuc) qHTS assay for identification of artifact compounds. (AID 1845220); note: nearly all actives have a fitted effect of over 60% in size;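 for activity change, negative = inhibition: series mostly up to about 54 µM; plate controls were DMSO vehicle for no effect and no enzyme for full effect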
Outline: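 In this counter-screen for luciferase artifacts, test compounds met substrate (10 uM each luciferin and ATP) before 10 nM enzyme started the reaction. Light output was measured 5 min later.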

[4] = Primary fluorescence-based thiol-reactive (MSTI) qHTS assay for identification of artifact compounds. (AID 1845221); note: nearly all actives have a fitted effect of over 65% in size; note: potency is the fitted concentration of half-maximal effect;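 for activity change, negative = thiol reactive: series mostly up to about 54 µM; thiol-reactive compounds lower the probe fluorescence signal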
Outline: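 MSTI probe at 4 uM final in 2% DMSO/PBS pH 7.4; compounds, 1 h at room temperature in dark. Fluorescence Ex/Em 525/598 nm, normalised to Acetyl-MSTI and MSTI, fitted to 4-parameter Hill.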

[5] = Primary redox qHTS assay for identification of artifact compounds. (AID 1845223);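 note: 0% = DMSO and 100% = reference compound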
Outline: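 Amplex Red (25 uM) and HRP (250 mU/mL) in HBSS, with compounds for 15 min, then 250 uM DTT for 30 min, room temperature, dark. Fluorescence 525/598 nm read; normalized to DMSO and 10 uM DA3003; Hill fit.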

[6] = system: Nanoluciferase (engineered Oplophorus gracilirostris luciferase); assay: Primary Nanoluciferase (NLuc) qHTS assay for identification of artifact compounds. (AID 1845222);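 note: NLuc secreted into diluted conditioned medium of S16 cells; series mostly up to about 54 µM; 0% = DMSO and -100% = no enzyme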
Outline: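 Using secreted nanoluciferase in S16 culture medium (0.22 um filtered, 1:55 dilution), compounds were preincubated 15 min at RT. Signal was generated with Nano-Glo reagent (1:100) over 5 min.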

Sequence of Glutathione peroxidase 1 (Homo sapiens) (P07203 whole entry, looked up): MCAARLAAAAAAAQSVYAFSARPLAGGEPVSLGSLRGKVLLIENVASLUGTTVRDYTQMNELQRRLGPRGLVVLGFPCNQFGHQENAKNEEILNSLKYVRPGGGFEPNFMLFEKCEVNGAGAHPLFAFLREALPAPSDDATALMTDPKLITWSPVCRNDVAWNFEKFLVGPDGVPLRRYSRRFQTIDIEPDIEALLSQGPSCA
Sequence of Phospholipid hydroperoxide glutathione peroxidase GPX4 (Homo sapiens) (P36969 whole entry, looked up): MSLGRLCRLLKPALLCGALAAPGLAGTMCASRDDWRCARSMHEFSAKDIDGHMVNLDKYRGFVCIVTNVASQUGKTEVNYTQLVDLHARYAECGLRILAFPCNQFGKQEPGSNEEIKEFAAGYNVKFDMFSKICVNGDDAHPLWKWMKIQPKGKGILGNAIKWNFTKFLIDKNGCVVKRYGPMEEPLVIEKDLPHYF

CC[C@H](/C=C/[C@@H](C)[C@H]1CC[C@H]2[C@@H]3CC=C4C[C@@H](O)CC[C@]4(C)[C@H]3CC[C@]12C)C(C)C
inactive: activity, negative = inhibition [1] -3.99% [at 4.49 µM] | activity change, negative = inhibition [2] 1.85% [at 4.52 µM] | activity change, negative = inhibition [3] 2.1% [at 6.45 µM] | activity change, negative = thiol reactive [4] -7.95% [at 6.41 µM] | redox activity (% of DA3003) [5] -0.124% [at 6.41 µM]

COc1cc([C@@H]2Oc3c(OC)cc(CCCO)cc3[C@@H]2CO[C@@H]2O[C@H](CO)[C@@H](O)[C@H](O)[C@H]2O)ccc1O
active: Potency [4] 4.12 µM
inactive: Potency [1] | Potency [2] | Potency [3] | Potency [5]

CCn1c2ccccc2c2cc(CNC)ccc21
inactive: Potency [1] | Potency [2] | Potency [3] | Potency [4] | Potency [5]

CC(C)CC1NC(=O)C(C(C)c2ccccc2)NC(=O)C(C(C)C)NC(=O)C(C)NC(=O)CCCNC(=O)C(Cc2c[nH]c3ccccc23)NC(=O)C(C)NC1=O (stereo not drawn) (cyclo([GABA]AV[ξPhe(βξ-Me)]LAW); configuration not given here)
inactive: Potency [1] | Potency [2] | Potency [3] | Potency [6]

C[C@@]12C[C@]3(O)O[C@H](O1)[C@]1(COC(=O)c4ccccc4)[C@H]3C[C@@]12O[C@@H]1O[C@H](COC(=O)c2ccccc2)[C@@H](O)[C@H](O)[C@H]1O
inactive: Potency [1] | Potency [2] | Potency [3] | Potency [4] | Potency [6] | Potency [5]

NC(=O)[C@H]1CCCCc2c1[nH]c1ccc(Cl)cc21
inactive: Potency [1] | Potency [2] | Potency [3] | Potency [4] | Potency [5]

CCOc1cc2ncc(C#N)c(Nc3ccc(OCc4ccccn4)c(Cl)c3)c2cc1NC(=O)/C=C/CN(C)C
inactive: Potency [1] | Potency [2] | Potency [3] | Potency [4] | Potency [5]

CCCCS(=O)(=O)Nc1ncnc(OCCOc2ncc(Br)cn2)c1-c1ccc(Br)cc1
inactive: Potency [1] | Potency [2] | Potency [3] | Potency [4] | Potency [5]

C=C1CC2(C(=O)O)CC1CCC2C1(C)CCCC2(C)C(=O)OC(O)C21 (centres undefined)
inactive: Potency [1] | Potency [2] | Potency [3] | Potency [4] | Potency [6] | Potency [5]

CC1(C)O[C@@]2(C)CC[C@@H]1C[C@@H]2OC1OC(CO)C(O)C(O)C1O (some centres undefined)
inactive: Potency [1] | Potency [2] | Potency [3] | Potency [5]
active: Potency [4] 7.36 µM

Cc1cccc(-c2[nH]c(CNc3ccccc3F)nc2-c2ccc3ncnn3c2)n1
inactive: Potency [1] | Potency [2] | Potency [3] | Potency [4] | Potency [5]

CCC(=O)NS(=O)(=O)c1ccc(-c2c(-c3ccccc3)noc2C)cc1
inactive: Potency [1] | Potency [2] | Potency [3] | Potency [4] | Potency [5]

CCC/C=C/C(=O)O[C@H]1CC(C)(C)CC2[C@]13[C@H](O)O[C@@]21CCC2[C@@]4(C)CC[C@H](O[C@@H]5O[C@H](C(=O)O)[C@@H](O)[C@H](O[C@@H]6O[C@H](CO)[C@H](O)[C@H](O)[C@H]6O[C@@H]6O[C@@H](C)[C@H](O)[C@@H](O)[C@H]6O[C@@H]6OC[C@](O)(CO)[C@H]6O)[C@H]5O[C@@H]5O[C@H](CO)[C@H](O)[C@H](O)[C@H]5O)C(C)(C)C4CC[C@@]2(C)[C@]1(C)C[C@H]3OC(C)=O (some centres undefined)
inactive: outcome [1] inactive [at 9.52 µM] | activity change, negative = inhibition [2] -8.75% [at 9.73 µM] | outcome [3] inactive [at 11.6 µM] | activity change, negative = thiol reactive [4] 179% [at 11.5 µM] | redox activity (% of DA3003) [5] -2.32% [at 11.5 µM]

CC(C)CC(=O)O[C@@H]1OC=C(CO[C@@H]2O[C@H](CO[C@@H]3O[C@H](CO)[C@@H](O)[C@H](O)[C@H]3O)[C@@H](O)[C@H](O)[C@H]2O)[C@H]2C[C@H](O)[C@@H](CO)[C@@H]12
inactive: Potency [1] | Potency [2] | Potency [3] | Potency [4] | Potency [5]

CC1(C)C(=O)C(C)(C)c2cc(C(=O)Nc3ccc(C(=O)O)cc3)ccc21
inactive: Potency [1] | Potency [2] | Potency [3] | Potency [4] | Potency [5]

CC(O)(CC(=O)O)CC(=O)O[C@@H]1[C@@H](O)[C@H](OCCc2ccccc2)O[C@H](CO)[C@H]1O (some centres undefined)
inactive: Potency [1] | Potency [2] | Potency [3] | Potency [6]

CC(C)=CCc1ccc(Oc2c(O)cc(C)cc2CO)c(C(=O)O)c1O
inactive: Potency [1] | Potency [2] | Potency [3] | Potency [6]

CCc1c(CC(N)=O)c2cc(OCCCP(=O)(O)O)ccc2n1Cc1ccccc1
inactive: Potency [1] | Potency [2] | Potency [3] | Potency [6]

CC(=O)OC[C@]12[C@H](OC(C)=O)C(=O)[C@@H]3[C@@H](OC(C)=O)[C@@]14O[C@@]3(C)COC(=O)c1cccnc1[C@@H](C)[C@H](C)C(=O)O[C@@H]([C@H](OC(C)=O)[C@@H]2OC(C)=O)[C@]4(C)O
inactive: Potency [1] | Potency [2] | Potency [3] | Potency [4] | Potency [6] | Potency [5]

C=C1CC[C@H]2[C@@](C)(CCC[C@@]2(C)C(=O)O)[C@@H]1CCC(C)CCO (some centres undefined)
inactive: Potency [1] | Potency [2] | Potency [3] | Potency [4] | Potency [5]

CC1CCC2C(C(=O)O)=CC3C(O)C(C)(C)CC123 (centres undefined)
inactive: Potency [1] | Potency [2] | Potency [3] | Potency [6]

CC1(C)CC(=O)N(CCCCN2CCN(c3ncccn3)CC2)C(=O)C1
inactive: Potency [1] | Potency [2] | Potency [3] | Potency [4] | Potency [6] | Potency [5]
